Several values for one entry are separate records, joined by “and”; a condition that tells them apart may be missing. Equal values may be shown once. Inconclusive results are not listed. Some structures have more than one record in an assay (separate samples or runs), and their calls can disagree. Activity calls are given as the source filed them. Unless noted, calls come from the whole dose curve; as a rule, active = well fitted curve in the direction sought with a large enough effect in the repeat runs; inconclusive = weak or mixed curves; inactive = no such curve, though single readings can be large; an effect the other way counts as inactive or inconclusive.
What was measured:
[1] = qHTS assay to identify small molecule antagonists of the retinoid acid receptor (RAR) signaling pathway - cell viability counter screen (AID 1159551); note: nearly all actives have a fitted effect of over 35% in size
Summary of the method: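 Seed C3RL4 cells; next day add compound, then retinol to 1 uM final; incubate 6 h at 37 C; add CellTiter-Glo; read luminescence after 30 min at RT.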

[2] = qHTS assay to identify small molecule antagonists of the retinoic acid receptor (RAR) signaling pathway (AID 1159552; note: nearly all actives have a fitted effect of over 50% in size)
Summary of the method: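 Test chemicals and DMSO controls were pin-transferred onto C3RL4 cells a day after seeding; retinol (1 uM final) followed at once. Luminescent reporter output was quantified after 6 hr of co-incubation and 30 min with detection reagent.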

[3] = qHTS assay to identify small molecule agonists of the retinoic acid receptor (RAR) signaling pathway (AID 1159553); settings: C3RL4 RARE luciferase reporter, agonist, 6 h; activation: at 73.3 µM (top of the series) unless noted; note: potency is the fitted concentration of half-maximal effect
Summary of the method: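 Activation of retinol signaling was monitored via a RARE luciferase reporter in C3RL4 cells. After 6 hr compound treatment at 37 C, detection reagent was added for 30 min at room temperature before luminescence reading.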

[4] = qHTS assay to identify small molecule antagonists of the estrogen related receptor (ERR) signaling pathway from Tox21 library - cell viability counter screen (AID 1224834); note: nearly all actives have a fitted effect of over 30% in size; note: potency is the fitted concentration of half-maximal effect
Summary of the method: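 CellTiter-Fluor fluorescence measured; ERR cells; 17.5 h compound incubation at 37 C; 30 min reagent step.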

[5] = target: Luciferin 4-monooxygenase (Photinus pyralis) (UniProt P08659); experiment: qHTS assay to identify small molecule inhibitors of firefly luciferase (AID 1224835); note: nearly all actives have a fitted effect of over 25% in size; note: potency is the fitted concentration of half-maximal effect
Luciferin 4-monooxygenase (Photinus pyralis), sequence (P08659 whole entry, looked up): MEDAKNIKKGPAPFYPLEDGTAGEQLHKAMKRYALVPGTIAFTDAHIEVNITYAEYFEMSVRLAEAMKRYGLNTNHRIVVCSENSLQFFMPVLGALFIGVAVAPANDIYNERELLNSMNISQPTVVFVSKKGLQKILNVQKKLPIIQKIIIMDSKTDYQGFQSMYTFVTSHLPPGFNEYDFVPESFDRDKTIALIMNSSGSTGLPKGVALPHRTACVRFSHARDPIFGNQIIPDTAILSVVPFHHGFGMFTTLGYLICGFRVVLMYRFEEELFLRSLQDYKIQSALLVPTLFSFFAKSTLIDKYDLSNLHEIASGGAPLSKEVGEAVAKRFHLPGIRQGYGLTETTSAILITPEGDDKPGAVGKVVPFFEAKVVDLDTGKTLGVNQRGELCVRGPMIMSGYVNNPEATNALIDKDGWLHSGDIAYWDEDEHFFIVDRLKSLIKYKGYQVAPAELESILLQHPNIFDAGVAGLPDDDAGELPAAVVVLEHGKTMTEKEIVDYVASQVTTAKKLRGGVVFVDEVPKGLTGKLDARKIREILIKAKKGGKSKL
Summary of the method: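 Biochemical qHTS: compounds run as interplate titrations against purified firefly enzyme, with D-luciferin and ATP each at its KM concentration. Light output recorded by CCD imaging.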

[6] = qHTS assay to identify small molecule agonists of the constitutive androstane receptor (CAR) signaling pathway - cell viability counter screen (AID 1224836); note: nearly all actives have a fitted effect of over 45% in size
Summary of the method: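 23 h treatment, 37 C, 5% CO2. Cell line: HepG2 stably expressing hCAR with a CYP2B6-2.2kb construct. Co-treatment: PK11195, 0.75 uM final. Read-out: CellTiter-Fluor fluorescence intensity.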

[7] = qHTS assay to identify small molecule antagonists of the constitutive androstane receptor (CAR) signaling pathway - cell viability counter screen (AID 1224837); note: nearly all actives have a fitted effect of over 45% in size
Summary of the method: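 Using CellTiter-Fluor, viability is scored in HepG2 cells stably carrying hCAR and a 2.2kb CYP2B6 reporter after 23 hr compound exposure across 15 concentrations, with CITCO present at 50 nM.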

[8] = target: Nuclear receptor subfamily 1 group I member 3 (Homo sapiens) (UniProt Q14994); experiment: qHTS assay to identify small molecule antagonists of the constitutive androstane receptor (CAR) signaling pathway (AID 1224838);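 note: HepG2 cells stably expressing hCAR with CYP2B6 luciferase reporter stimulated by CITCO; nearly all actives have a fitted effect of over 40% in size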
Nuclear receptor subfamily 1 group I member 3 (Homo sapiens), sequence (Q14994 whole entry, looked up): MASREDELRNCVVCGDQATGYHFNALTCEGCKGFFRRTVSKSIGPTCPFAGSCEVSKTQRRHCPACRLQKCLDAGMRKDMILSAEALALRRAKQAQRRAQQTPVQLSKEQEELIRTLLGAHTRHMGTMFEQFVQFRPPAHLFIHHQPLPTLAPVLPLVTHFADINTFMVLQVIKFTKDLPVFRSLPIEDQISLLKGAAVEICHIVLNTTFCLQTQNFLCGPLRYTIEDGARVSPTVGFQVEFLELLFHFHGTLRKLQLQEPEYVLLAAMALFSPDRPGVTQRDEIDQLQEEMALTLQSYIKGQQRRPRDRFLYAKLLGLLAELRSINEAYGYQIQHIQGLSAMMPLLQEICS
Summary of the method: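 Reporter luminescence was quantified after 24 h exposure of hCAR/CYP2B6-2.2kb double-stable HepG2 cells to compounds at 15 concentrations in the presence of 50 nM CITCO final.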

[9] = target: Nuclear receptor subfamily 1 group I member 3 (Homo sapiens) (UniProt Q14994); experiment: qHTS assay to identify small molecule agonists of the constitutive androstane receptor (CAR) signaling pathway (AID 1224839); note: nearly all actives have a fitted effect of over 15% in size; note: potency is the fitted concentration of half-maximal effect;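 for activation: HepG2 cells stably carrying human CAR and a CYP2B6 luciferase reporter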
Summary of the method: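 Compounds tested at 15 concentrations on HepG2 cells stably harbouring hCAR and CYP2B6-2.2kb reporter constructs, co-treated with PK11195 (0.75 uM final), 24 h at 37 C; luminescent reporter signal quantified.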

[10] = qHTS assay to identify small molecule antagonists of the estrogen related receptor signaling pathway with the pleiotropic PPARgamma coactivator (PGC) from Tox21 10K library - cell viability counter screen (AID 1224840; active = well fitted cell-killing curve with a large enough effect in the repeat runs, not every such curve was filed as active; note: nearly all actives have a fitted effect of over 40% in size; note: potency is the fitted concentration of half-maximal effect)
Summary of the method: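 Here the PGC/ERR cells serve as a cytotoxicity control: they are exposed to compounds for 17.5 hours at 37 C, and live-cell signal is quantified using CellTiter-Fluor fluorescence.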

[11] = target: Thyrotropin receptor (Homo sapiens) (UniProt P16473); experiment: qHTS assay to identify small molecule agonists of the thyroid stimulating hormone receptor (TSHR) signaling pathway (AID 1224843; calls by dose curve; note: nearly all actives have a fitted effect of over 45% in size)
Thyrotropin receptor (Homo sapiens), sequence (P16473 whole entry, looked up): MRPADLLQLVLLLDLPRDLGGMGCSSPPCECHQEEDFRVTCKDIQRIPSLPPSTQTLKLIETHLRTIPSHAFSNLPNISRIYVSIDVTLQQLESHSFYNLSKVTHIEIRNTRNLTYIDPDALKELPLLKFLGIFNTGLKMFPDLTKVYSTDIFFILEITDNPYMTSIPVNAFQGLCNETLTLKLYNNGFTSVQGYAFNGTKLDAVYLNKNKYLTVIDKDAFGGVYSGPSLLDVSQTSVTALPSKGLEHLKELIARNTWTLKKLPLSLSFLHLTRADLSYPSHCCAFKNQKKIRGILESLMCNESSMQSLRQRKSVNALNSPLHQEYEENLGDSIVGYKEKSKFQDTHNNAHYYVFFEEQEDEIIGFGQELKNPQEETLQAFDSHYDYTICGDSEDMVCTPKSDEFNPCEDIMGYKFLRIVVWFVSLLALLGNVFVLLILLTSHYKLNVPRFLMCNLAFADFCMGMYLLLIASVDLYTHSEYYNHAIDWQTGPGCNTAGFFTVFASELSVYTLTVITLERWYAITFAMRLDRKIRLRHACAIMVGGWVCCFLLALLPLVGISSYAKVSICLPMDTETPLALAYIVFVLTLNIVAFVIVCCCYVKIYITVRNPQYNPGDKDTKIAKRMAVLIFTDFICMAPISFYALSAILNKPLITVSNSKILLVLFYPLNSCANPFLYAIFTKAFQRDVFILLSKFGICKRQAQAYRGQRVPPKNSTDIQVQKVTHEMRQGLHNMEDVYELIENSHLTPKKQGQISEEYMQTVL
Summary of the method: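 TSHR-HEK293 cells in agonist mode, 30 min room-temperature step, then cAMP measured by competitive HTRF (cAMP-d2 with anti-cAMP cryptate) after 1 h at room temperature. Tested at 15 concentrations in triplicate.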

[12] = qHTS assay to identify small molecule antagonists of the estrogen related receptor signaling pathway with the pleiotropic PPARgamma coactivator (PGC) from Tox21 10K library (AID 1224841; call rule not given here; note: actives are mostly falling curves and most rising ones were filed inactive; nearly all actives have a fitted effect of over 50% in size; note: potency is the fitted concentration of half-maximal effect)
Summary of the method: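 Each well held 2,000 PGC/ERR cells, pre-incubated six hours (37 C, 5% CO2). Test substances in DMSO were added by pin tool and left for 18 h at 37 C before luciferase detection by One-Glo.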

[13] = qHTS assay to identify small molecule agonists of the estrogen related receptor signaling pathway with the pleiotropic PPARgamma coactivator (PGC) from Tox21 10K library (AID 1224842); note: nearly all actives have a fitted effect of over 15% in size; note: potency is the fitted concentration of half-maximal effect
Summary of the method: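 PGC/ERR reporter cell line, 2,000 cells per well, incubated 6 h at 37 C before 23 nL compound in DMSO was added. After 18 h at 37 C, One-Glo luminescence read following 30 min at room temperature.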

[14] = qHTS assay to identify small molecule agonists of the RXR signaling pathway - cell viability counter screen (AID 1159529); note: nearly all actives have a fitted effect of over 50% in size; note: potency is the fitted concentration of half-maximal effect
Summary of the method: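 Compounds dissolved in DMSO were pinned onto HEK 293T cells carrying a beta-lactamase reporter under RXR-alpha control and incubated 16 hr. Cytotoxicity was then quantified by CellTiter-Glo luminescence.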

Measured: Potency

Clc1nnc(Cl)c2ccccc12
inactive: [1] | [2] | [3] | [4] | [5] | [6] | [7] | [8] | [9] | [10]

CNC(=O)c1ccccc1Sc1ccc2c(/C=C/c3ccccn3)n[nH]c2c1
active: [3] 188 nM | [4] 26.6 µM | [5] 0.871 µM | [9] 1.06 µM
inactive: [1] | [2] | [6] | [8] | [11]

O=c1oc2cc(O)ccc2c2oc3cc(O)ccc3c12
inactive: [1] | [2] | [4] | [6] | [7] | [8] | [10] | [12]
active: [3] 52200 nM | [5] 19.2 µM | [13] 58.6 µM

C=Cc1cccc(C)c1
inactive: [1] | [2] | [3] | [4] | [5] | [6] | [8] | [9] | [10] | [11]

CC(=O)c1ccc(C(C)=O)cc1
inactive: [1] | [2] | [3] | [4] | [5] | [6] | [7] | [8] | [9] | [10] | [12] | [13] | [11]

CCCCNS(=O)(=O)c1ccc(C)cc1
inactive: [1] | [2] | [3] | [4] | [5] | [6] | [7] | [8] | [10]

C1CCC(SSC2CCCCC2)CC1
inactive: [1] | [2] | [3] | [4] | [5] | [6] | [8] | [9] | [10] | [12] | [11]

CCC(=O)OC(=O)CC
inactive: [1] | [2] | [3] | [4] | [5] | [6] | [7] | [8] | [9] | [10] | [11]

Cc1nc2n(c(=O)c1CCN1CCC(c3noc4cc(F)ccc34)CC1)CCCC2
inactive: [1] | [2] | [3] | [4] | [5] | [6] | [7] | [10] | [11]

CCCCCCCCCCCCOCCOCCOCCOCCOCCOCCOCCOCCOCCO
inactive: [5] | [8] | [9] | [13]
active: [14] 16.9 µM | [4] 26.6 µM | [12] 5.31 µM

Oc1c(I)cc(Cl)c2cccnc12
active: [4] 24.3 µM and 26.6 µM | [10] 27.3 µM
inactive: [1] | [2] | [5] | [6] | [7] | [12] | [13]
76.8 µM (active) and inactive: [3]

CCC(CC)C(C)CCOC(C)=O (stereo not drawn)
inactive: [1] | [2] | [3] | [4] | [5] | [6] | [7] | [8] | [9] | [10] | [11]

COc1ccc(-c2coc3cc(O)ccc3c2=O)cc1
inactive: [1] | [2] | [4] | [6] | [7] | [10] | [11]
active: [3] 486 nM | [5] 2 µM

Cc1ccc(O)c(O)c1
active: [4] 47.2 µM | [9] 47.2 µM
inactive: [14] | [6] | [7] | [8] | [12]

CCn1c2ccccc2c2cc([N+](=O)[O-])ccc21
inactive: [1] | [2] | [3] | [4] | [5] | [6] | [7] | [10]

CCN1C(=O)c2ccccc2C1Nc1ccc(OCCN2CCCCC2)cc1 (stereo not drawn)
inactive: [1] | [2] | [3] | [4] | [5] | [6] | [7] | [8] | [9] | [10] | [11]

COc1ccc2c(c1)c(CC(=O)OC/C=C(\C)CC/C=C(\C)CCC=C(C)C)c(C)n2C(=O)c1ccc(Cl)cc1
inactive: [1] | [2] | [3] | [4] | [5] | [6] | [8] | [9] | [10] | [12] | [13]

OC1CCC(C2CCCCC2)CC1 (stereo not drawn)
inactive: [1] | [2] | [3] | [4] | [6] | [7] | [10] | [12] | [13]

Cc1ccc(C(C)C)cc2c(C)ccc1-2
inactive: [1] | [2] | [3] | [4] | [5] | [6] | [7] | [8] | [10] | [12] | [13] | [11]

From PubChem BioAssay (Tox21)
